Of roughly 8,800 targets only a part is listed; those with a hit were picked by preference. About 0.5% of all pairs of compound and target were hits. Unmarked numbers belong to inactive results.
Experiments:
Test in all cases: log2 fold change, soluble protein after heating vs DMSO (PISA); higher = thermal stabilisation; K562 lysate, 10 uM; active = over 0.2 and 3.5 SD of the protein, either way, in both replicates (recomputed)
alvocidib = compound: CN1CC[C@H](c2c(O)cc(O)c3c(=O)cc(-c4ccccc4Cl)oc23)[C@H](O)C1 [alvocidib]
Procedure, shortened: (§1)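 A 30 min treatment with 10 μM compound was applied to crude K562 extract at 1 mg/mL protein in PBS pH 7.4 with 1 mM MgCl2. Heating for 3 min spanned 48°C-58°C, after which aliquots were pooled, adjusted to 0.5% NP-40 at 4°C and spun at 21,000xg for 90 min. TMTpro 16plex LC-MS/MS of the supernatant, with channel sums equalised, gave values recorded as log-two fold change in thermal stability against solvent controls, from duplicates.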

Tubastatin A = compound: CN1CCc2c(c3ccccc3n2Cc2ccc(C(=O)NO)cc2)C1 [Tubastatin A]
Procedure, shortened: as §1

[1] = compound: CNC(=O)C1=CC=CC=C1NC2=NC(=NC=C2Cl)NC3=C(C=C(C=C3)N4CCOCC4)OC
Procedure, shortened: as §1

[2] = compound: CNc1nc(-c2ccc3c(N)n[nH]c3c2)cc(N2C[C@@H](C(=O)NC3CCCCC3)CC[C@H]2C)n1
Procedure, shortened: as §1

alisertib = compound: COc1cc(Nc2ncc3c(n2)-c2ccc(Cl)cc2C(c2c(F)cccc2OC)=NC3)ccc1C(=O)O [alisertib]
Procedure, shortened: as §1

gefitinib = compound: COc1cc2ncnc(Nc3ccc(F)c(Cl)c3)c2cc1OCCCN1CCOCC1 [gefitinib]
Procedure, shortened: as §1

pictilisib = compound: CS(=O)(=O)N1CCN(Cc2cc3nc(-c4cccc5[nH]ncc45)nc(N4CCOCC4)c3s2)CC1 [pictilisib]
Procedure, shortened: as §1

crizotinib = compound: C[C@@H](Oc1cc(-c2cnn(C3CCNCC3)c2)cnc1N)c1c(Cl)ccc(F)c1Cl [crizotinib]
Procedure, shortened: as §1

[3] = compound: C[C@H](C1=CC=C(C=C1)C(=O)NC2=C3C=CNC3=NC=C2)N
Procedure, shortened: as §1

duvelisib = compound: C[C@H](Nc1ncnc2nc[nH]c12)c1cc2cccc(Cl)c2c(=O)n1-c1ccccc1 [duvelisib]
Procedure, shortened: as §1

gandotinib = compound: Cc1cc(Nc2cc(CN3CCOCC3)c3nc(C)c(Cc4ccc(Cl)cc4F)n3n2)n[nH]1 [gandotinib]
Procedure, shortened: as §1

doramapimod = compound: Cc1ccc(-n2nc(C(C)(C)C)cc2NC(=O)Nc2ccc(OCCN3CCOCC3)c3ccccc23)cc1 [doramapimod]
Procedure, shortened: as §1

bafetinib = compound: Cc1ccc(NC(=O)c2ccc(CN3CC[C@H](N(C)C)C3)c(C(F)(F)F)c2)cc1Nc1nccc(-c2cncnc2)n1 [bafetinib]
Procedure, shortened: as §1

[4] = compound: Cc1cccc(CC(=O)N2CCc3c2ccc(-c2cn(C)c4ncnc(N)c24)c3F)n1
Procedure, shortened: as §1

defactinib = compound: CNC(=O)c1ccc(Nc2ncc(C(F)(F)F)c(NCc3nccnc3N(C)S(C)(=O)=O)n2)cc1 [defactinib]
Procedure, shortened: as §1

encorafenib = compound: COC(=O)N[C@@H](C)CNc1nccc(-c2cn(C(C)C)nc2-c2cc(Cl)cc(NS(C)(=O)=O)c2F)n1 [encorafenib]
Procedure, shortened: as §1

[5] = compound: COC(=O)[C@H](CCSC)NC(=O)C1=C(C=C(C=C1)NC[C@H](CS)N)C2=CC=CC=C2
Procedure, shortened: as §1

[6] = compound: COc1cc2nc(-c3cc(F)ccc3O)nc(N[C@@H]3CNC[C@H]3C(C)(C)O)c2cc1OC
Procedure, shortened: as §1

lapatinib = compound: CS(=O)(=O)CCNCc1ccc(-c2ccc3ncnc(Nc4ccc(OCc5cccc(F)c5)c(Cl)c4)c3c2)o1 [lapatinib]
Procedure, shortened: as §1

tozasertib = compound: Cc1cc(Nc2cc(N3CCN(C)CC3)nc(Sc3ccc(NC(=O)C4CC4)cc3)n2)n[nH]1 [tozasertib]
Procedure, shortened: as §1

Sequence of UniProt P30622 (P30622 whole entry, looked up): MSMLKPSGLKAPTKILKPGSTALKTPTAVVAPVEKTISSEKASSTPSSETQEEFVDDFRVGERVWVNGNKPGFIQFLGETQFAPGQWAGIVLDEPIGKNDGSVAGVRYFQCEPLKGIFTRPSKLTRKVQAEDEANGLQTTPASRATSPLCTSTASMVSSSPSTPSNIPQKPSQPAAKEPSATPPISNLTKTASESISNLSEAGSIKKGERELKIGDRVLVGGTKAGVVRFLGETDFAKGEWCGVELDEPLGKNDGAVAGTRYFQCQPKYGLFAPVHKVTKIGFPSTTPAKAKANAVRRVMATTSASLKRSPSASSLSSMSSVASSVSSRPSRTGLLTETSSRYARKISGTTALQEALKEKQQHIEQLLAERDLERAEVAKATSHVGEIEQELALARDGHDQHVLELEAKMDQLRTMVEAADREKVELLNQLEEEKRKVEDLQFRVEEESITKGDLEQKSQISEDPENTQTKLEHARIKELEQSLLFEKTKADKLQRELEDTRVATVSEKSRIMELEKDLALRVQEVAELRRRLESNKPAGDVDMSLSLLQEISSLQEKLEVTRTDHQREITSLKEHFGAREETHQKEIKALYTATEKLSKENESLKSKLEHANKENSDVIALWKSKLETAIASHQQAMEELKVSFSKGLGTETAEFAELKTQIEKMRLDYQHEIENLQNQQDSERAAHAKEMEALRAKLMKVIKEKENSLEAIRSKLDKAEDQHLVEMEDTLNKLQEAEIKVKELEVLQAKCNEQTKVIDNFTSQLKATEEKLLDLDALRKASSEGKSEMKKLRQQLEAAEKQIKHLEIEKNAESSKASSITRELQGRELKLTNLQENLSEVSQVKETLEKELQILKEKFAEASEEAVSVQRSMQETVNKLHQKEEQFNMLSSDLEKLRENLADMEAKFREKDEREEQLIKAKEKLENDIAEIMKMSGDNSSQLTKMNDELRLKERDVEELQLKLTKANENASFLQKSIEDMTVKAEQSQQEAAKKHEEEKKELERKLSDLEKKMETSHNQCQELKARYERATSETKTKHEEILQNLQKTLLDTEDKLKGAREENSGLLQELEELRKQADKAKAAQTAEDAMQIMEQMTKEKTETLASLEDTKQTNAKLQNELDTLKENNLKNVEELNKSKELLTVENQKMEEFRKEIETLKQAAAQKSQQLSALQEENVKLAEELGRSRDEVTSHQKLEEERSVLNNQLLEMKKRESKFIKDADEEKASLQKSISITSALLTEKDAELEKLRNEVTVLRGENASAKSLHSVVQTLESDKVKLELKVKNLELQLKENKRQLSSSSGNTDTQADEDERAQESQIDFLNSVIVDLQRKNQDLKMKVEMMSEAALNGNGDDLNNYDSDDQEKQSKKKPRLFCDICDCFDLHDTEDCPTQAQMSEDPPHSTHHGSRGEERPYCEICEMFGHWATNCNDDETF
Sequence of UniProt Q6ZWL3 (Q6ZWL3 whole entry, looked up): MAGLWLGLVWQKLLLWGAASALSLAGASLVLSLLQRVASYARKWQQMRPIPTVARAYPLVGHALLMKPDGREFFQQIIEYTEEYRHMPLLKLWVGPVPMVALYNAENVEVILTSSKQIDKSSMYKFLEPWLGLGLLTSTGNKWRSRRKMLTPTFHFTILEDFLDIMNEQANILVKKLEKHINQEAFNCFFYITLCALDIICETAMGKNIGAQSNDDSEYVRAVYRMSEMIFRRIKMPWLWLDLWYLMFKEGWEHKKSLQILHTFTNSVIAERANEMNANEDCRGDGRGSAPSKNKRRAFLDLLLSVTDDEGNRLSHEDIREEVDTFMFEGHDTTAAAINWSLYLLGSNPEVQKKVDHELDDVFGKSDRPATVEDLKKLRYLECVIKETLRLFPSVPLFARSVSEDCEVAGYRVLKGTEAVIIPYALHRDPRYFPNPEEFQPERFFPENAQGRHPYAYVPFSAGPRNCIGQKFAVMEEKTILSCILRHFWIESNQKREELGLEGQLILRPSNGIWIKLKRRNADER
Sequence of UniProt P12111 (P12111 whole entry, looked up): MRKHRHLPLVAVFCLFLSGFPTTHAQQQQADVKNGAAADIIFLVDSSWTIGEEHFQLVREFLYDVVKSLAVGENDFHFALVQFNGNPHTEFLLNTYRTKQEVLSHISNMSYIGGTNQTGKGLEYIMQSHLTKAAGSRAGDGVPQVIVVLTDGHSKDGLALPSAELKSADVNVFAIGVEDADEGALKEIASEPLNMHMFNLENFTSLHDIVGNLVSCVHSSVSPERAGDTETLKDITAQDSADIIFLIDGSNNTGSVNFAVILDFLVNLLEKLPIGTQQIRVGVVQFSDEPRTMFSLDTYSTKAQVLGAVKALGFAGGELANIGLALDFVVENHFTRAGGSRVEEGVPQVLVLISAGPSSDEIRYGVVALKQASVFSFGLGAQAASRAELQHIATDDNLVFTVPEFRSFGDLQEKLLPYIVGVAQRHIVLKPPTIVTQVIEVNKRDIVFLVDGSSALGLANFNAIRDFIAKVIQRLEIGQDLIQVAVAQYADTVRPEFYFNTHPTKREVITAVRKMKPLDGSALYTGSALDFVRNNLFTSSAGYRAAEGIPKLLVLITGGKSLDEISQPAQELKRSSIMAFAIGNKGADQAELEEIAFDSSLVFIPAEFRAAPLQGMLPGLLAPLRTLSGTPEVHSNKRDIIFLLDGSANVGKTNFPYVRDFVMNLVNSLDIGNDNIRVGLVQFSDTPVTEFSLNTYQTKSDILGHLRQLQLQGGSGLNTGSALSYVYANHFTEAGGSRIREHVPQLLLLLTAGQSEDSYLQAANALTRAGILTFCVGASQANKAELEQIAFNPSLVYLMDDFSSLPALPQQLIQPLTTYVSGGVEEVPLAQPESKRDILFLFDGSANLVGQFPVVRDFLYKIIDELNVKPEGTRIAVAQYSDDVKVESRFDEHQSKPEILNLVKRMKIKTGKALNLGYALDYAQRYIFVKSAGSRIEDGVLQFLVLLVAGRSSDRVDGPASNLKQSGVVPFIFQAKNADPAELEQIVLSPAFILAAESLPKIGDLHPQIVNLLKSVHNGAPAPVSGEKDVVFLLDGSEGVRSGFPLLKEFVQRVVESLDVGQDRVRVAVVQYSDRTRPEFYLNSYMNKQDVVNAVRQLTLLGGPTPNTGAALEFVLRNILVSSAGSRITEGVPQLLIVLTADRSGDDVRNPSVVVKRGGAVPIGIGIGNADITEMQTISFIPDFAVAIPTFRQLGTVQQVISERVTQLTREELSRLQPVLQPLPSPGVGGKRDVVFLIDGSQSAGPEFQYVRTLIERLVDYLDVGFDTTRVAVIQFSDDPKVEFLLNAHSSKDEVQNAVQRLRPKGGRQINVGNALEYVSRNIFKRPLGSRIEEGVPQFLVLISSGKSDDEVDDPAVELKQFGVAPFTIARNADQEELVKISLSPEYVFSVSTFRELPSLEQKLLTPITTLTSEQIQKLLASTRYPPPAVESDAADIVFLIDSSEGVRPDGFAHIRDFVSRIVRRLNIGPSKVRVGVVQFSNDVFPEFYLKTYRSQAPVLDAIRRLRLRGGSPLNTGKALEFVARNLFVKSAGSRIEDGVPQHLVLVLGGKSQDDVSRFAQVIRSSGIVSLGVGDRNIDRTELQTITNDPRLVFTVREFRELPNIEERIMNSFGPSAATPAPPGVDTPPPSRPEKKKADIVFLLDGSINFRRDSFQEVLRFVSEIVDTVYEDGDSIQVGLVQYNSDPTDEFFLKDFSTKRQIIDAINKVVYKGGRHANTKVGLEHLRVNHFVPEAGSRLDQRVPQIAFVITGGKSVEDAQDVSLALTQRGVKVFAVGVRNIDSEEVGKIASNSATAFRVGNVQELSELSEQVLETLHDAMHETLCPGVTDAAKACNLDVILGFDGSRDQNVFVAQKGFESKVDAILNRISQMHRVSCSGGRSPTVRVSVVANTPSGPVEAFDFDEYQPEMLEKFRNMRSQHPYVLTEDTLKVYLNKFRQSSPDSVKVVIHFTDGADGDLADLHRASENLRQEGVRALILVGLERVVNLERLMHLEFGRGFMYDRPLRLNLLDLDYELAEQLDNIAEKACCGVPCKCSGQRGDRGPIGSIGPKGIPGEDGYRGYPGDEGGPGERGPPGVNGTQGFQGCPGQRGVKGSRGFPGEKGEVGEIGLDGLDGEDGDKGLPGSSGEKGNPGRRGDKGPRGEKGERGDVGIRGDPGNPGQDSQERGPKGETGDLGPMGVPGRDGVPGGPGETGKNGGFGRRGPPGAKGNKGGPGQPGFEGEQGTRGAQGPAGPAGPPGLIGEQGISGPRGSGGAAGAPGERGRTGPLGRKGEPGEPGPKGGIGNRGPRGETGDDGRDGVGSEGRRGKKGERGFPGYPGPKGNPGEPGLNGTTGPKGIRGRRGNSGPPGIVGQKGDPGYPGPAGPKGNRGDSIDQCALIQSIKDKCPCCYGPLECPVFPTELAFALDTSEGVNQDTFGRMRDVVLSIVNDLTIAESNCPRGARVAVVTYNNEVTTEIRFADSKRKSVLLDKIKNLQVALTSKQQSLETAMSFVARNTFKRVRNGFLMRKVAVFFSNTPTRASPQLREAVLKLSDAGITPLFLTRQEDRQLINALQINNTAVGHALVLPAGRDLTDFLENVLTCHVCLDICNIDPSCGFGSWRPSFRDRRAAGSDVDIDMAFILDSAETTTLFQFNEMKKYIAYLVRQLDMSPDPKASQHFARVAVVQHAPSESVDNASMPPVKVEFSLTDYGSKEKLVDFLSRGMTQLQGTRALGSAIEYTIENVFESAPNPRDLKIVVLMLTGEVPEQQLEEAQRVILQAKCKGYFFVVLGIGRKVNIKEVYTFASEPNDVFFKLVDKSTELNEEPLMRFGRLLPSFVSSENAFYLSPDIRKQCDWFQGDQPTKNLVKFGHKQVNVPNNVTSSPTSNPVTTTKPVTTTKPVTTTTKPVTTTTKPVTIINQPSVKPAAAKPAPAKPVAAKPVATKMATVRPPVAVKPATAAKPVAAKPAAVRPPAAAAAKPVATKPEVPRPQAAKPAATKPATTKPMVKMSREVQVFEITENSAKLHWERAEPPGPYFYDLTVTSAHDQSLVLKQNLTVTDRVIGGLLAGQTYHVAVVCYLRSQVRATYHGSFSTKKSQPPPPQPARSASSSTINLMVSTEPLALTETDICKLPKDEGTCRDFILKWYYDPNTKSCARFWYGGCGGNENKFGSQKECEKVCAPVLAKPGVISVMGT

Row | Target | log2 fold change (alvocidib) | log2 fold change (Tubastatin A) | log2 fold change [1] | log2 fold change [2] | log2 fold change (alisertib) | log2 fold change (gefitinib) | log2 fold change (pictilisib) | log2 fold change (crizotinib) | log2 fold change [3] | log2 fold change (duvelisib) | log2 fold change (gandotinib) | log2 fold change (doramapimod) | log2 fold change (bafetinib) | log2 fold change [4] | log2 fold change (defactinib) | log2 fold change (encorafenib) | log2 fold change [5] | log2 fold change [6] | log2 fold change (lapatinib) | log2 fold change (tozasertib)
1 | COL6A3 (UniProt P12111) | 0.045 | 0.017 | -0.126 | 0.13 | -0.323 | 0.164 | -0.019 | -0.023 | -0.04 | 0.013 | -0.036 | 0.032 | 0.036 | 0.048 | – | – | – | – | – | –
2 | CNIH4 (UniProt Q9P003) | – | 0.1 | 0.048 | 0.049 | 0.1 | 0.17 | -0.139 | -0.055 | – | 0.092 | – | -0.082 | -0.248 | – | 0.442 | 0.06 | -0.249 | 0.031 | 0.005 | -0.06
3 | CHFR (UniProt Q96EP1) | – | -0.052 | 0.004 | -0.032 | 0.033 | -0.03 | – | -0.051 | – | 0.023 | – | -0.012 | – | – | -0.61 (active) | 0.063 | -0.084 | 0.008 | -0.062 | -0.063
4 | DPY19L3 (UniProt Q6ZPD9) | – | – | -0.105 | – | – | – | -0.268 | -0.107 | – | – | – | -0.081 | -0.113 | – | -0.039 | 0 | -0.096 | -0.042 | -0.077 | 0.057
5 | CYP2S1 isoform 2 (UniProt Q96SQ9) | – | 0.027 | -0.085 | -0.151 | – | – | – | 0.023 | – | -0.075 | – | -0.057 | – | – | -0.022 | 0.024 | 0 | -0.219 | 0.316 | -0.023
6 | CYP4V2 (UniProt Q6ZWL3) | – | -0.1 | -0.007 | 0.045 | – | – | -0.441 (active) | 0.12 | – | 0.031 | – | 0.027 | 0.177 | – | – | – | – | -0.066 | 0.049 | –
7 | CLIP1 isoform 2 (UniProt P30622) | 0.029 | 0.117 | -0.085 | 0.088 | -0.033 | -0.005 | – | 0.018 | -0.103 | -0.053 | 0.135 | 0 | 0.031 | 0 | – | -0.012 | -0.015 | -0.017 | 0.066 | 0.047
